FXN GAA850 act – increases GAA850 frataxin promoter reporter activity | HEK293 lucGAA850 FXN promoter luciferase reporter, 24 h; percent of 10 µM SAHA response | activation, % at 6 µM | hit rate 0.56% among 360,000 | AID 540364;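 active = activation above the average of all compounds screened plus 3 SD, cutoff fixed separately per campaign, cut at about 7.5% in these data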;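 also: 0% = DMSO wells and 100% = 10 µM SAHA wells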
SMARCA2 activ – SMARCA2 function activation, primary screen | MG213 cells, MMTV-luciferase reporter, dexamethasone, overnight | activation, % at 9.1 µM | hit rate 1% among 370,000 | AID 652017; in the data active = activation above about 7.8%;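 also: 0% = vehicle wells and 100% = reference activator wells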
HSF1 inh – HSF1 inhibition | NIH3T3-HGL HSE-luciferase, MG132-induced, luminescence 8 h; active compounds read low | activity change, negative = inhibition, % at 7.5 µM (by protocol) | hit rate 0.77% among 300,000 | AID 2098;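 active = more than half of replicate wells show activity change below -50%, luminescence cut by over half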;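 also: luciferase reports HSF-1 transcriptional activity via heat shock element; 0% = median of DMSO wells and -100% = zero luminescence signal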
PG9 binder – binds the HIV-1 gp120 antibody PG9 | hit rate 0.43% among 360,000 | TR-FRET gp120-PG9 antibody binding | inhibition, % at 6.7 µM; in the data active = inhibition above about 8.5%
AI-2 QS mod – Vibrio harveyi AI-2 quorum sensing modulation | AID 2094 | Vibrio harveyi JMH597 AI-2 luminescence/OD600 ratio, 9 h; active compounds read low; strain lacks LuxN and CqsS sensors; 0 = neutral-control median | activity change, % at 7.5 µM | hit rate 0.4% among 300,000; in the data active = activity change below about -75%, passing the limit was not always enough;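 also: luminescence divided by OD600 gain over 9 h not by final OD600 alone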
HSP90 refold inh – blocks HSP90-mediated luciferase refolding in reticulocyte lysate; Rabbit reticulocyte lysate, luciferase refolding luminescence, 3 h; inhibition, % at 5.6 µM; hit rate 0.91% among 290,000; AID 1789;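 active = inhibition above the screen-wide mean plus 3 SD, computed separately per campaign, cut at about 16% in these data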;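 also: 0% = DMSO wells and 100% = 60 µM geldanamycin wells; inhibitors lower the luminescence because luciferase stays unfolded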
Starred values were filed as active, the others as inactive. An excerpt weighted towards active compounds, which were near 3.4% of everything screened.

Screening C1CCC(Nc2nnnn2C2CCCCC2)CC1 returned FXN GAA850 act 2, SMARCA2 activ 1, HSF1 inh -59*, PG9 binder -1, AI-2 QS mod 19 and HSP90 refold inh 0.
For Nc1[nH]c2cc(C(F)(F)F)ccc2c1C(=O)N1CCN(CCc2ccccc2)CC1 the results were SMARCA2 activ -4.
Screening CCCNC(=O)C1(C)CCCN(Cc2cccc(Oc3ccccc3)c2)C1 (stereo unspecified) returned FXN GAA850 act -1, SMARCA2 activ -3 and PG9 binder 1.
`CC(=O)N/C(=N\c1nc(C)cc(C)n1)Nc1ccc2ccccc2c1` gave FXN GAA850 act -5, SMARCA2 activ -1, HSF1 inh -51*, PG9 binder -1, AI-2 QS mod 4 and HSP90 refold inh 13.
`Cc1ccc2[nH]c3c(c2c1)CN(C(C)C)CC3` gave FXN GAA850 act 0, SMARCA2 activ -3, HSF1 inh -3, PG9 binder 0, AI-2 QS mod -12 and HSP90 refold inh 16*.
COc1cccc(-c2nc(CS(=O)(=O)CC(=O)Nc3c(C)cccc3C)c(C)o2)c1 was read as FXN GAA850 act 2, SMARCA2 activ -3, HSF1 inh 0, PG9 binder 0, AI-2 QS mod 23 and HSP90 refold inh 72*.
CC1CCCCN1CC(=O)Nc1ccccc1Sc1ccccc1 (stereo unspecified) was read as FXN GAA850 act 0, SMARCA2 activ -2, HSF1 inh -59*, PG9 binder -2, AI-2 QS mod 6 and HSP90 refold inh -4.
For O=C1C=C(c2ccccc2)C(=O)N1Nc1ccccc1 the results were FXN GAA850 act 4, SMARCA2 activ 4, HSF1 inh 37, PG9 binder -1, AI-2 QS mod 24 and HSP90 refold inh 3.
CCc1cccc(CC)c1NC(=S)N1CCn2cccc2C1c1cccnc1 (stereo unspecified) was read as FXN GAA850 act -1, SMARCA2 activ -2, HSF1 inh -55*, PG9 binder 2, AI-2 QS mod 13 and HSP90 refold inh 5.
Screening O=C(COC(=O)c1ccc(Sc2ncn[nH]2)c([N+](=O)[O-])c1)Nc1cccc(Cl)c1F returned SMARCA2 activ -1.
`COc1ccc(-c2noc(N3CCC(C(=O)NCCCN4CC(C)CC(C)C4)CC3)n2)cc1` (stereo unspecified) gave FXN GAA850 act -1, SMARCA2 activ 0, HSF1 inh -77*, PG9 binder -1 and HSP90 refold inh 0.
COC(=O)c1nc(Cl)c(Cl)c(N)c1Cl was read as FXN GAA850 act 4, SMARCA2 activ -2, HSF1 inh -72*, PG9 binder 1, AI-2 QS mod -2 and HSP90 refold inh -2.
Screening O=C1NC(=O)C2(CCc3ccccc32)N1 (stereo unspecified) returned FXN GAA850 act 3, SMARCA2 activ 3, HSF1 inh -77*, PG9 binder 1, AI-2 QS mod 20 and HSP90 refold inh -1.
`COc1ccc(C(=O)Nc2cc(C(=O)c3ccccc3)c(C)oc2=O)cc1` gave FXN GAA850 act 12*, SMARCA2 activ 6, HSF1 inh 34, PG9 binder -2, AI-2 QS mod 8 and HSP90 refold inh 0.
O=C(Nc1ccc(-c2nc3ccccc3[nH]2)cc1)c1ccco1 was read as FXN GAA850 act 8.6*, HSF1 inh 29, AI-2 QS mod 8 and HSP90 refold inh 0.
NS(=O)(=O)c1ccc(NC(=O)CSc2nnc(-c3cccs3)o2)cc1 was read as SMARCA2 activ -4.
`O=C(Nc1ccc(F)cc1F)c1cc(-c2ccc(Cl)cc2)nc2ccccc12` gave SMARCA2 activ 0.
`C=CCn1c(=NC(=O)C2CC2)sc2cc(NC(C)=O)ccc21` gave FXN GAA850 act 1, SMARCA2 activ -1, HSF1 inh -55*, PG9 binder 2, AI-2 QS mod 26 and HSP90 refold inh -1.
COc1ccc(C(C)(C)C)cc1NC(=O)c1ccoc1C was read as FXN GAA850 act 2, SMARCA2 activ -1, HSF1 inh -3, PG9 binder 0, AI-2 QS mod 13 and HSP90 refold inh 3.
`C[C@@H]1CCCCO[C@H](CN(C)C(=O)C2CCCCC2)[C@@H](C)CN([C@H](C)CO)C(=O)c2cc(NS(=O)(=O)c3cccs3)ccc2O1` gave SMARCA2 activ -3 and PG9 binder -2.
COC(=O)CCC(NC(=O)c1cc(-c2ccc3c(c2)OCCO3)oc1C)C(=O)OC (stereo unspecified) was read as FXN GAA850 act 0, SMARCA2 activ 1, HSF1 inh 5, PG9 binder -1, AI-2 QS mod 30 and HSP90 refold inh 5.
Screening O=C(COC(=O)CNC(=O)c1ccccc1F)Nc1cccnc1Cl returned FXN GAA850 act 1, SMARCA2 activ -3, HSF1 inh -77*, PG9 binder -2, AI-2 QS mod 12 and HSP90 refold inh -6.
`CCCCN(C(=O)NC(=O)Nc1nc2ccc(OC)cc2s1)S(C)(=O)=O` gave FXN GAA850 act 9.5*, SMARCA2 activ 4, PG9 binder 0, AI-2 QS mod -1 and HSP90 refold inh 4.
`COc1cccc(-n2c(C)nnc2SCC(=O)Nc2ccccc2N2CCOCC2)c1` gave FXN GAA850 act 1, SMARCA2 activ 7.9*, HSF1 inh 10, PG9 binder -2, AI-2 QS mod 18 and HSP90 refold inh 2.
For CCOC(=O)N1CCN(C(=O)C[C@H]2C[C@@]3(C(=O)OC)C(=C[C@H](C(C)(C)C)O[C@@H]3C)N(Cc3ccco3)C2=O)CC1 the results were SMARCA2 activ 6.
`CC(=O)c1ccc(NC(=O)CO/N=C(\C)c2cccs2)cc1` gave FXN GAA850 act 1, SMARCA2 activ 3, HSF1 inh 0, PG9 binder -2, AI-2 QS mod -42 and HSP90 refold inh 1.
For O=[N+]([O-])c1cc(CN2CCN(c3cccc(C(F)(F)F)c3)CC2)c2cccnc2c1O the results were SMARCA2 activ -5, HSF1 inh -22, PG9 binder 0, AI-2 QS mod -97* and HSP90 refold inh 1.
Cc1ccc(C(=O)NCC(=O)N/N=C/c2sccc2C)cc1[N+](=O)[O-] was read as FXN GAA850 act -1, SMARCA2 activ -1, HSF1 inh -8, PG9 binder 0, AI-2 QS mod 17 and HSP90 refold inh -1.
CCNC(=S)NNC(=O)c1cc(-c2cccc(OC)c2)nc2ccccc12 was read as FXN GAA850 act 4, SMARCA2 activ 0, HSF1 inh 4, PG9 binder -1, AI-2 QS mod 19 and HSP90 refold inh -1.
Screening COc1cccc(-n2nnc3c(=O)n(Cc4ccccc4Cl)cnc32)c1 returned FXN GAA850 act 1, SMARCA2 activ -3, HSF1 inh -58*, PG9 binder 0, AI-2 QS mod 5 and HSP90 refold inh 7.
Screening COc1ccc2[nH]c3c(c2c1)CCN[C@]31C(=O)Nc2ccccc21 returned SMARCA2 activ -1.
Screening O=C(COc1ccccc1)Nc1nnc(S(=O)(=O)N2CCCCC2)s1 returned FXN GAA850 act 0, SMARCA2 activ -4, HSF1 inh 0, PG9 binder -1, AI-2 QS mod 0 and HSP90 refold inh 1.

Bioassay records as filed in PubChem BioAssay.
